{"source": "PubChem BioAssay (EPA / NIEHS)", "note": "Results filed as inconclusive are left out. The source made the active and inactive calls. Rule for the calls: active = hit-call score of the fitted dose curve at least 0.9, where 1 is the maximum; inconclusive = response in the unintended direction; inactive = score below 0.9."}
{"read-out": "Cytochrome P450 2B6 (Homo sapiens) (UniProt P20813)", "assay": "CLD_CYP2B6_48hr: CellzDirect (CLD) Gene Expression Assay for xenobiotic metabolism (CYP2B6) at 48 hours (AID 2283699);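 note: actives raise transcript level above DMSO so potency reflects induction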", "procedure": "CLD_48hr is a cell-based, multiplexed-readout assay that uses hepatocyte, a human liver primary cell, with measurements taken at 48 hours after chemical dosing in a 96-well plate.CLD_CYP2B6_48hr is one of 16 assay component(s) measured or calculated from the CLD_48hr assay. It is designed to make measurements of mRNA induction, a form of inducible reporter, as detected with chemiluminescence signals by Quantitative Nuclease Protection Assay (qNPA) technology.Data from the assay component CLD_CYP2B6_48hr was analyzed at the endpoint, CLD_CYP2B6_48hr, in the positive analysis fitting direction relative to DMSO as the negative control and baseline of activity. Using a type of inducible reporter, gain-of-signal activity can be used to understand changes in the reporter gene as they relate to the gene CYP2B6. Furthermore, this assay endpoint can be referred to as a primary readout. To generalize the intended target to other relatable targets, this assay endpoint is annotated to the cyp intended target family, where subfamily is xenobiotic metabolism.\nHuman hepatocyte cultures were treated daily for two consecutive days with fresh dosing solutions containing appropriate concentrations of the 320 ToxCast chemicals (chemical identities were blinded to CellzDirect and other ToxCast collaborators), vehicle control (0.2% DMSO), and positive control inducers as summarized in Table 1. Due to the large number of treatment groups and chemicals examined, the ToxCast chemicals were divided into two groups (spanning two independent cultures of hepatocytes from separate donor preparations (Hu778: ToxCast plates 1 and 2; Hu776: ToxCast plates 3 and 4). Each preparation of human hepatocyte cultures was treated with respective vehicle control, medium only control, set of six positive controls/reference chemicals for the five hepatic receptor pathways, and a subset of eight of the ToxCast chemicals (indoxacarb, pyrithiobac-sodium, norflurazon, cyhalofop-butyl, methomyl, thiram, acetochlor, and propiconazole). These replicate data, coupled with internal replicates designed within the blinded ToxCast chemical library, provided additional data to evaluate interindividual differences between hepatocyte preparations and their potential impact on chemical profiles.Cell morphology and integrity were evaluated using phase-contrast microscopy as an indicator of hepatocyte cell health (Tyson & Green, 1987). Cultures for each treatment group (i.e., media, vehicle [0.2% DMSO], positive control inducers [multiple concentrations], and the ToxCast chemicals [multiple concentrations]) were observed and cell morphology was assessed relative to vehicle control cultures at each harvest time point (0, 6, 24, or 48 h). […] Images were evaluated at the conclusion of the study to assess changes in cell integrity and account for the effects of chemical exposure on uncharacteristic changes in concentration-dependent gene expression profiles. The results from these determinations of apparent cytotoxicity were annotated (yes/no) alongside the corresponding qNPA data for reference.At the conclusion of each treatment period, hepatocyte cultures (96-well) were washed with 1 volume of HBSS, lysed by addition of 25 ul ArrayPlate lysis buffer (HTG, Tucson, AZ), and 70 ul/well of Denaturation Oil, denatured by incubation at 95C for 10 min, and frozen at approximately -70C until analysis by nuclease protection assay (qNPA) (Roberts et al., 2007). For qNPA analysis, cell lysates were thawed at 50C for approximately 30 min, qNPA probes were added, and samples were incubated at 95C for 10 min to begin the detection process by denaturing the target RNA, dissociating the duplexes and secondary structure hybridization. At the conclusion of the hybridization period, S1 nuclease reagent was added to each sample to digest all nonprotected nucleotides at 50C for 60-90 min. […]"}
{"smiles": "CC(C)NC(=O)N1CC(=O)N(c2cc(Cl)cc(Cl)c2)C1=O", "AC50": "3.92 µM (active)"}
{"smiles": "CS(=O)(=O)c1ccc(C(=O)C2C(=O)CCCC2=O)c([N+](=O)[O-])c1", "outcome": "inactive"}
{"smiles": "O=C1C2CC=CCC2C(=O)N1SC(Cl)(Cl)Cl", "note": "(stereo not given)", "outcome": "inactive"}
{"smiles": "CC(C)N1C(=O)N(c2ccccc2)CSC1=NC(C)(C)C", "AC50": "4.31 µM (active)"}
{"smiles": "CO/N=C(/C1=NOCCO1)c1ccccc1Oc1ncnc(Oc2ccccc2Cl)c1F", "AC50": "1.89 µM (active)"}
{"smiles": "CCCCC(C#N)(Cn1cncn1)c1ccc(Cl)cc1", "note": "(stereo not given)", "AC50": "4.45 µM (active)"}
{"smiles": "CC1(C)C(C=C(Cl)Cl)C1C(=O)OC(C#N)c1cccc(Oc2ccccc2)c1", "note": "(stereo not given)", "AC50": "6.46 µM (active)"}
{"smiles": "CC1(C)C(C(=O)OC(C#N)c2cccc(Oc3ccccc3)c2)C1(C)C", "note": "(stereo not given)", "AC50": "4.06 µM (active)"}
{"smiles": "Clc1cccc(C(Cl)(Cl)Cl)n1", "AC50": "1.47 µM (active)"}
{"smiles": "COC(=O)NC(=S)Nc1ccccc1NC(=S)NC(=O)OC", "AC50": "20 µM (active)"}
{"smiles": "Nc1c(Cl)c(Cl)nc(C(=O)O)c1Cl", "outcome": "inactive"}
{"smiles": "CCN(CC)c1nc(C)cc(OP(=S)(OC)OC)n1", "AC50": "0.684 µM (active)"}
{"smiles": "CC1(C)CCC(=Cc2ccc(Cl)cc2)C1(O)Cn1cncn1", "note": "(stereo not given)", "AC50": "4.01 µM (active)"}
{"smiles": "N#Cc1c[nH]cc1-c1cccc2c1OC(F)(F)O2", "AC50": "2.54 µM (active)"}
{"smiles": "CC(C)(C)C(=O)C(Oc1ccc(Cl)cc1)n1cncn1", "note": "(stereo not given)", "AC50": "3.31 µM (active)"}
{"smiles": "CCCCC(O)(Cn1cncn1)c1ccc(Cl)cc1Cl", "note": "(stereo not given)", "AC50": "0.63 µM (active)"}
{"smiles": "O=C(Nc1ccccc1-c1ccc(Cl)cc1)c1cccnc1Cl", "AC50": "1.89 µM (active)"}
{"smiles": "COC(=O)NS(=O)(=O)c1ccc(N)cc1", "outcome": "inactive"}
{"smiles": "COc1cc(OC)nc(NC(=O)NS(=O)(=O)c2ncccc2OCC(F)(F)F)n1", "outcome": "inactive"}
{"smiles": "OC(c1ccc(Cl)cc1)(c1ccc(Cl)cc1)C(Cl)(Cl)Cl", "AC50": "4.47 µM (active)"}
{"smiles": "CC1(C)CON(Cc2ccccc2Cl)C1=O", "AC50": "3.23 µM (active)"}
{"smiles": "COC(=O)N(C(=O)N1CO[C@@]2(C(=O)OC)Cc3cc(Cl)ccc3C2=N1)c1ccc(OC(F)(F)F)cc1", "AC50": "0.505 µM (active)"}
{"smiles": "Nc1c(Cl)c(F)nc(OCC(=O)O)c1Cl", "outcome": "inactive"}
{"smiles": "COc1ccc(-c2ccccc2)cc1NNC(=O)OC(C)C", "outcome": "inactive"}
{"smiles": "O=C(O)c1c(Cl)ccc2cc(Cl)cnc12", "outcome": "inactive"}
{"smiles": "C=C(C)CN(CC)c1c([N+](=O)[O-])cc(C(F)(F)F)cc1[N+](=O)[O-]", "outcome": "inactive"}
{"smiles": "O=P(O)(O)CCCl", "outcome": "inactive"}
{"smiles": "CCNP(=S)(OC)O/C(C)=C/C(=O)OC(C)C", "note": "(stereo not given)", "AC50": "0.598 µM (active)"}
{"smiles": "O=c1n(Cl)c(=O)n(Cl)c(=O)n1Cl", "outcome": "inactive"}
{"smiles": "COC(=O)c1c(C(F)F)nc(C(F)(F)F)c(C2=NCCS2)c1CC(C)C", "AC50": "0.378 µM (active)"}
{"smiles": "CSC(=O)c1c(C(F)F)nc(C(F)(F)F)c(C(=O)SC)c1CC(C)C", "AC50": "0.416 µM (active)"}
{"smiles": "COP(=S)(OC)Oc1ccc([N+](=O)[O-])c(C)c1", "AC50": "2.67 µM (active)"}
{"smiles": "CCCCOCN(C(=O)CCl)c1c(CC)cccc1CC", "AC50": "2.5 µM (active)"}
{"smiles": "CCCN(CC)CC1COC2(CCC(C(C)(C)C)CC2)O1", "note": "(stereo not given)", "outcome": "inactive"}
{"smiles": "Clc1nc(Cl)nc(Nc2ccccc2Cl)n1", "outcome": "inactive"}
{"smiles": "CC(C)C1(C)N=C(c2ncccc2C(=O)O)NC1=O", "note": "(stereo not given)", "AC50": "0.000587 µM (active)"}
{"smiles": "CC(C)=CC1C(C(=O)OCc2coc(Cc3ccccc3)c2)C1(C)C", "note": "(stereo not given)", "AC50": "20 µM (active)"}
{"smiles": "Cc1cc(C)nc(Nc2ccccc2)n1", "AC50": "1.61 µM (active)"}
{"smiles": "C=CCOC(=O)C(C)(C)OC(=O)c1cc(-n2c(=O)cc(C(F)(F)F)n(C)c2=O)ccc1Cl", "AC50": "0.168 µM (active)"}
{"smiles": "CCN(CC)C(=O)C(C)Oc1cccc2ccccc12", "note": "(stereo not given)", "AC50": "6.33 µM (active)"}
